Source: PubChem BioAssay
Where “and” joins values, the source holds several entries; their conditions need not be identical. Equal entries are not always repeated. Calls of active or inactive are those of the source.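 The calls were made as follows, unless noted: active = compounds whose cell count with miR-34 switched on is under 0.7 times the count with it off; inactive = the rest.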

Key:
[1] = viability loss with induced miR-34 in A549 – imaging, A549 dox-inducible miR-34, nuclei and caspase counts, primary screen (AID 1347080); details: A549 miR-34 inducible, Hoechst nuclei count, 48 h; also: test concentration not given here
[2] = galactose survival enhancers in mitochondrial complex I cybrids – cell-based, galactose medium, ATP luminescence, primary screen (AID 1645843;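 active = z-score of at least 1.8 in each of two replicates, scored against plate mean and spread of sample wells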;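 also: positive z means more ATP and so rescue of galactose-driven cybrid death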); details: complex I mutant cybrid cells, 72 h, stronger effect = higher value
[3] = stronger effect = lower value, cell number ratio, induced over uninduced
[4] = measured here: relative caspase fold change +Dox/-Dox
[5] = measured here: total cells with miR-34 induction, stronger effect = lower value
[6] = measured here: total cells without miR-34 induction

Row | Compound | fold change [1, 3] | fold change [1, 4] | cell count [1, 5] | cell count [1, 6] | z-score [2]
1 | CC1(C)SC2C(N=CN3CCCCCC3)C(=O)N2C1C(=O)O (stereo not given) | 0.941 (inactive) | 1.42 | 9640 | 10200 | 0.33 (inactive)
2 | OCC1OC(n2cnc3c(NC4CCCC4O)ncnc32)C(O)C1O (stereo not given) | 0.907 (inactive) | 0.906 | 9400 | 10400 | 0.73 (inactive)
3 | CC1CCC2C(C)C(OC(=O)CCC(=O)O)OC3O[C@@]4(C)CCC1[C@]32OO4 (stereo not given in full) | 0.992 (inactive) | 1.91 | 6760 | 6810 | -1.79 (inactive)
4 | CC(C)CC(NC(=O)C(COC(C)(C)C)NC(=O)C(Cc1ccc(O)cc1)NC(=O)C(CO)NC(=O)C(Cc1c[nH]c2ccccc12)NC(=O)C(Cc1cnc[nH]1)NC(=O)C1CCC(=O)N1)C(=O)NC(CCCN=C(N)N)C(=O)N1CCCC1C(=O)NNC(N)=O (stereo not given) | 1.04 (inactive) | 1.1 | 7490 | 7190 | 0.385 (inactive)
5 | [Cl-].[Cl][Pt].[NH2-].[NH2-].c1ccncc1 | 0.987 (inactive) | 0.925 | 9550 | 9680 | -1 (inactive)
6 | CCCCC(=O)N(Cc1ccc(-c2ccccc2-c2nn[nH]n2)cc1)C(C(=O)O)C(C)C (stereo not given) | 0.925 (inactive) | 1.23 | 9560 | 10300 | 1.69 (inactive)
7 | COc1ccc(CCCOc2cc(CCn3ccnc3)ccc2OC)cc1 | 1.41 (inactive) | 0.402 | 3260 | 2300 | -1.33 (inactive)
8 | CN1CC(=O)N/C1=N\C(=O)Nc1cccc(Cl)c1 | 1.1 (inactive) | 0.699 | 10900 | 9930 | 0.545 (inactive)
9 | CC(=O)O[C@]1(C(C)=O)CCC2C3C=C(C)C4=CC(=O)CC[C@]4(C)C3CC[C@@]21C (stereo not given in full) | 0.943 (inactive) | 1.2 | 6760 | 7170 | -0.29 (inactive)
10 | CCC(C)C(=O)OC1CCC=C2C=CC(C)C(CCC3CC(O)CC(=O)O3)C21 (stereo not given) | 0.968 (inactive) | 0.887 | 1480 | 1530 | -0.74 (inactive)
11 | COc1cc(CNC(=O)CCCCC=CC(C)C)ccc1O | 0.954 (inactive) | 2.14 | 9660 | 10100 | 0.315 (inactive)
12 | CCC(C)C(=O)OC1CC(O)C=C2C=CC(C)C(CCC(O)CC(O)CC(=O)O)C21 (stereo not given) | 0.961 (inactive) | 1.91 | 10300 | 10800 | 0.5 (inactive)
13 | C[C@]12C=CC(=O)C=C1CCC1C2C(O)C[C@@]2(C)C1CC[C@]2(O)C(=O)COC(=O)CCC(=O)O (stereo not given in full) | 0.962 (inactive) | 2.02 | 7550 | 7850 | 1.77 (inactive)
14 | CC(C)CC(NC(=O)C(O)C(N)Cc1ccccc1)C(=O)O (stereo not given) | 0.913 (inactive) | 1.61 | 8460 | 9270 | 0.29 (inactive)
15 | CC1CC2C3CC(F)C4=CC(=O)C(Cl)=C[C@]4(C)[C@@]3(F)C(O)C[C@]2(C)[C@@]1(O)C(=O)CO (stereo not given in full) | 0.952 (inactive) | 1.63 | 6600 | 6930 | 0.895 (inactive)
16 | C#C[C@]1(O)CCC2C3C(C)CC4=C(CCC(=O)C4)C3CC[C@@]21C (stereo not given in full) | 0.909 (inactive) | 1.5 | 8730 | 9600 | -0.655 (inactive)
17 | OCC1OC(n2cnc3c(NC4CCCC4)nc(Cl)nc32)C(O)C1O (stereo not given) | 0.88 (inactive) | 1.42 | 9520 | 10800 | 1.5 (inactive)
18 | CN(C)CCC=C1c2ccccc2COc2ccccc21 | 0.942 (inactive) | 2.06 | 8300 | 8810 | -0.535 (inactive)
19 | C=C1C(=CC=C2CCC[C@@]3(C)C2CCC3C(C)CCCC(C)(C)O)CC(O)CC1O (stereo not given in full) | 0.912 (inactive) | 1.66 | 9420 | 10300 | -1.52 (inactive)
20 | O=C1NC(C(=O)O)CS1 (stereo not given) | 0.93 (inactive) | 1.73 | 9590 | 10300 | 1.05 (inactive)
21 | O=C1NC(=O)c2c1c(-c1ccccc1)cc1[nH]c3ccc(O)cc3c21 | 0.992 (inactive) and 1.16 (inactive) | 0.466 and 1.08 | 2060 and 2860 | 2080 and 2470 | -1.27 (inactive) and -0.655 (inactive)
22 | O=c1c(OC2OC(CO)C(O)C(O)C2O)c(-c2ccc(O)c(O)c2)oc2cc(O)cc(O)c12 (stereo not given) | 0.911 (inactive) and 0.974 (inactive) | 0.962 and 2.15 | 4950 and 10100 | 5430 and 10300 | -1.74 (inactive) and 0.575 (inactive)
23 | CN1CCc2cc(Cl)c(O)cc2C(c2ccccc2)C1 (stereo not given) | 0.944 (inactive) | 0.98 | 8780 | 9300 | 0.39 (inactive)
24 | CC1=C(C(=O)O)N2C(=O)C(NC(=O)C(N)c3ccccc3)C2SC1 (stereo not given) | 0.933 (inactive) | 1.4 | 8950 | 9590 | 0.52 (inactive)
